Screens as filed in PubChem BioAssay.
Sampled rows, rich in hits. Any-hit rate of the full collection: about 3.4%.
AI-2 QS mod: Vibrio harveyi AI-2 quorum sensing modulators, primary screen, JMH597 strain, luminescence/OD600 ratio. Vibrio harveyi JMH597 AI-2 luminescence/OD600 ratio, 9 h; active compounds read low; strain lacks LuxN and CqsS sensors; 0 = neutral-control median. activity change, % at 7.5 µM. actives 0.4% (n = 300,000). AID 2094, 2009; in the data active means activity change below about -75%, passing the limit was not always enough;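 further: luminescence divided by OD600 gain over 9 h not by final OD600 alone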
HSP90 refold inh: HSP90 inhibitors, primary screen, cell lysate, luminescence | Heat shock protein HSP 90 (rabbit reticulocyte lysate; luciferase refolding) | Rabbit reticulocyte lysate, luciferase refolding luminescence, 3 h | inhibition, % at 5.6 µM | actives 0.91% (n = 290,000) | AID 1789, 2009;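 active means inhibition above the screen-wide mean plus 3 SD, computed separately per campaign, cut at about 16% in these data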;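 further: 0% = DMSO wells and 100% = 60 µM geldanamycin wells; inhibitors lower the luminescence because luciferase stays unfolded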
SMARCA2 act: SMARCA2 (BRM) function activators, primary screen, cell-based, luminescence, high throughput; MG213 cells, MMTV-luciferase reporter, dexamethasone, overnight; activation, % at 9.1 µM; actives 1% (n = 370,000); AID 652017, 2013; in the data active means activation above about 7.8%;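 further: 0% = vehicle wells and 100% = reference activator wells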
PG9 Ab binder: binders of HIV-1 gp120 antibody PG9, primary screen, biochemical, TR-FRET. AID 624416, 2012. HIV-1 gp120 / PG9 antibody interaction. inhibition, % at 6.7 µM. actives 0.43% (n = 360,000). TR-FRET gp120-PG9 antibody binding; in the data active means inhibition above about 8.5%
HSF1 inhib: HSF1 inhibitors in luciferase reporter cells, primary screen, cell-based, NIH3T3, luminescence; activity change, negative = inhibition, % at 7.5 µM (by protocol); NIH3T3-HGL HSE-luciferase, MG132-induced, luminescence 8 h; active compounds read low; actives 0.77% (n = 300,000); AID 2098, 2009;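 active means more than half of replicate wells show activity change below -50%, luminescence cut by over half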;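 further: luciferase reports HSF-1 transcriptional activity via heat shock element; 0% = median of DMSO wells and -100% = zero luminescence signal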
GAA850 FXN act: FXN promoter activators, primary screen, cell-based, luciferase luminescence, HEK293 lucGAA850 | actives 0.56% (n = 360,000) | AID 540364, 2011 | HEK293 lucGAA850 FXN promoter luciferase reporter, 24 h; percent of 10 µM SAHA response | activation, % at 6 µM;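 active means activation above the average of all compounds screened plus 3 SD, cutoff fixed separately per campaign, cut at about 7.5% in these data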;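 further: 0% = DMSO wells and 100% = 10 µM SAHA wells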
HSP90 confirm: HSP90 inhibitors, confirmation, cell lysate, luminescence; shares compounds with HSP90 refold inh; rabbit reticulocyte lysate, luciferase refolding luminescence, 3 h; inhibition, % at 5.9 µM; actives 64% (n = 2,300); in the data active means inhibition above about 18%;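 further: 0% = vehicle wells and 100% = reference inhibitor wells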
FLuc counter: firefly luciferase inhibitors, HSP90 counter-screen, confirmation, artefact control for HSP90 inhibitor project, biochemical, luminescence, triplicate; AID 1847, 2009; actives 48% (n = 2,300); purified native firefly luciferase; shares compounds with HSP90 refold inh; inhibition, % at 5.9 µM;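 active means inhibition above the mean inhibition of all tested sample wells plus 3 SD, cut at about 10% in these data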;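 further: 0% = DMSO with luciferase and 100% = wells lacking luciferase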
Target sequence (P08659 whole entry, looked up): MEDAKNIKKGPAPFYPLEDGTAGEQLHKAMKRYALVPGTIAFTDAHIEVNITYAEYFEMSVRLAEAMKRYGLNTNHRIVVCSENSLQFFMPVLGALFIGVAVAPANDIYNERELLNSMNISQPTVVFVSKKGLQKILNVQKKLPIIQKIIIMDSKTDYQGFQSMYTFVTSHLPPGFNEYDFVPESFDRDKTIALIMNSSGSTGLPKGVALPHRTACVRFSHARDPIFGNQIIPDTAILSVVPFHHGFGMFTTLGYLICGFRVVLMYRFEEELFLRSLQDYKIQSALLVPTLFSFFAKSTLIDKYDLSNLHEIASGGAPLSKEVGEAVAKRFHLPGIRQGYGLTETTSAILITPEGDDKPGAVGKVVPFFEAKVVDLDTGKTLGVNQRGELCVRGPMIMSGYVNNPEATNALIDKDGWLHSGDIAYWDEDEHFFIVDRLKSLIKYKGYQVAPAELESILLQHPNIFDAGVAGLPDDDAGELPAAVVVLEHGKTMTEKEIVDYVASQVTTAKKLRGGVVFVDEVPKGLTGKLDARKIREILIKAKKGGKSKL
* marks the source's active call; other numbers are inactive results.

What do the screens show for `Cn1ncc2c(Nc3ccc(Br)cc3)nc(Nc3ccc(Br)cc3)nc21`?
AI-2 QS mod: 16.2; HSP90 refold inh: 1.0; SMARCA2 act: -3.7; PG9 Ab binder: -1.5; HSF1 inhib: -10.0; GAA850 FXN act: 1.9

Results for Cc1cc(C(=O)N/N=C/c2ccc(O)c(O)c2O)c(C)n1-c1ccccc1 ?
AI-2 QS mod: inconclusive; HSP90 refold inh: 17.2*; SMARCA2 act: -2.9; PG9 Ab binder: -0.1; HSF1 inhib: -20.9; GAA850 FXN act: -1.1; HSP90 confirm: 2.0; FLuc counter: -19.9

How did CCN1C=CC(=C2C(=O)c3ccccc3C2=O)C=C1 do in these assays?
AI-2 QS mod: 23.5; HSP90 refold inh: 85.9*; SMARCA2 act: -5.5; PG9 Ab binder: -4.0; HSF1 inhib: -75.7*; GAA850 FXN act: -13.5; HSP90 confirm: 92.8*; FLuc counter: 86.6*

Results for COc1ccc(C(=O)NC(=S)Nc2ccccc2F)cc1 ?
AI-2 QS mod: 4.1; HSP90 refold inh: -2.4; SMARCA2 act: 0.5; PG9 Ab binder: 1.2; HSF1 inhib: 7.3; GAA850 FXN act: 6.0

Results for O=C(Nc1ccccc1O)c1cc2cc(Br)ccc2oc1=O ?
AI-2 QS mod: -6.9; HSP90 refold inh: 17.5*; SMARCA2 act: 0.9; PG9 Ab binder: -0.4; HSF1 inhib: 16.2; GAA850 FXN act: 4.5; HSP90 confirm: -4.1; FLuc counter: -16.4

How did CC(=O)CC[C@@H]1CC[C@]2(CCCN(S(=O)(=O)c3ccccc3)C2)O1 do in these assays?
SMARCA2 act: -3.4

Results for CCOc1ccc(C(=O)Nc2ccc3[nH]ncc3c2)cc1 ?
AI-2 QS mod: 28.8; HSP90 refold inh: 18.3*; SMARCA2 act: 4.9; PG9 Ab binder: 1.2; HSF1 inhib: 8.7; GAA850 FXN act: 3.7; HSP90 confirm: 40.4*; FLuc counter: 10.6*

Results for CC(C)(C)OC(=O)N1CCC2CCN(CCc3ccccc3)CC21 (stereo unspecified) ?
SMARCA2 act: -4.7; PG9 Ab binder: -1.8

What do the screens show for `CC(C)c1cc(C(N)=O)c(NC(=O)c2cccc(COc3ccc(Cl)cc3)c2)s1`?
AI-2 QS mod: 21.3; HSP90 refold inh: 49.0*; SMARCA2 act: 1.5; PG9 Ab binder: 0.9; HSF1 inhib: -9.1; GAA850 FXN act: 6.9; HSP90 confirm: 71.3*; FLuc counter: 68.6*

Results for COc1ccc2cc(C(=O)N/N=C/c3sc4ccccc4c3O)ccc2c1 ?
AI-2 QS mod: 21.3; HSP90 refold inh: 17.5*; SMARCA2 act: -1.4; PG9 Ab binder: -6.6; HSF1 inhib: -7.8; GAA850 FXN act: 2.7; HSP90 confirm: 0.0; FLuc counter: -9.8

How did O=C(O)c1ccc(N/N=C/c2ccc(OC(=O)c3ccccc3Cl)cc2)cc1 do in these assays?
AI-2 QS mod: 41.4; HSP90 refold inh: 36.0*; SMARCA2 act: 0.9; PG9 Ab binder: -4.1; HSF1 inhib: -55.1*; GAA850 FXN act: -1.7; HSP90 confirm: 88.4*; FLuc counter: 7.0

What do the screens show for `c1ccc(Cc2cnc(N3CCN(Cc4cccc(-c5ccsc5)n4)CC3)nc2)cc1`?
SMARCA2 act: -4.8; PG9 Ab binder: 0.2

What do the screens show for `Nc1c(C(=O)OCC2CCCO2)c2nc3ccccc3nc2n1C1CCCC1` (stereo unspecified)?
AI-2 QS mod: 7.3; HSP90 refold inh: 17.2*; SMARCA2 act: -3.7; PG9 Ab binder: 3.1; HSF1 inhib: 4.9; GAA850 FXN act: 1.7; HSP90 confirm: -1.7; FLuc counter: -7.7

How did NNC(=O)c1cc2ccccc2cc1O do in these assays?
AI-2 QS mod: 16.3; HSP90 refold inh: 0.0; SMARCA2 act: -7.6; PG9 Ab binder: -1.4; HSF1 inhib: -2.8; GAA850 FXN act: -11.6

How did Cc1cc2ccccc2n1CCNC(=O)c1cccs1 do in these assays?
AI-2 QS mod: 27.7; HSP90 refold inh: 23.0*; SMARCA2 act: 1.6; PG9 Ab binder: 0.5; HSF1 inhib: -3.7; GAA850 FXN act: 2.0; HSP90 confirm: 39.4*; FLuc counter: -3.3

How did CCOC(=O)c1cnc(Nc2nc3ccccc3o2)nc1C do in these assays?
AI-2 QS mod: 12.2; HSP90 refold inh: 18.0*; SMARCA2 act: 4.9; PG9 Ab binder: 0.9; HSF1 inhib: -23.0; GAA850 FXN act: -7.0; HSP90 confirm: 86.1*; FLuc counter: 75.0*

How did CCOC(=O)N1N=C(c2ccc(C)cc2)CC1(O)C(F)(F)F (stereo unspecified) do in these assays?
AI-2 QS mod: 17.5; HSP90 refold inh: 19.9*; SMARCA2 act: 5.4; PG9 Ab binder: -0.7; HSF1 inhib: -7.5; GAA850 FXN act: 1.8; HSP90 confirm: 48.0*; FLuc counter: 43.4*

Results for Cc1ccc2c(COC(=O)c3ccc(NC(=O)CC#N)cc3)cc(=O)oc2c1C ?
AI-2 QS mod: 1.9; HSP90 refold inh: 19.5*; SMARCA2 act: 0.3; PG9 Ab binder: 1.1; HSF1 inhib: 18.5; GAA850 FXN act: 2.3; HSP90 confirm: 21.8*; FLuc counter: -5.8

Results for Cc1cccc(NC(=O)CSc2nnc(-c3cccnc3)n2Cc2ccco2)c1C ?
SMARCA2 act: -1.9

Results for CCCCCCCCN1C(=O)[C@@H](CC(=O)N2CCN(C(=O)C3CC3)CC2)C[C@@]2(C(=O)OC)C1=C[C@H](C(C)(C)C)O[C@@H]2C ?
SMARCA2 act: -2.8; PG9 Ab binder: 1.0

What do the screens show for `C[C@@]12C(=O)N(c3cccc(Cl)c3)C(=O)N1[C@H](c1ccc(Cl)cc1)[C@@H]1C(=O)N(C3CCCCC3)C(=O)[C@@H]12`?
AI-2 QS mod: 17.8; SMARCA2 act: -0.1; PG9 Ab binder: -1.5; HSF1 inhib: -0.9; GAA850 FXN act: 7.3

Results for CC(C)c1ccc(OCc2ccc(C(=O)O)o2)cc1 ?
AI-2 QS mod: 40.7; HSP90 refold inh: 93.8*; GAA850 FXN act: 3.1; HSP90 confirm: 94.1*; FLuc counter: 80.2*
